The structures appear in SMILES notation. In all, about 2,500 compounds went through this assay and about 1,100 (44%) were called active. The set was probably picked from earlier hits. The list shows a part of the results. Unmarked numbers belong to inactive results.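 How the source made its calls: active means inhibition above 50% at 4 µM in the single-point screen; inactive means inhibition of 50% or less.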

This assay can be described thus: blockers of TNF-a NF-kB luciferase induction – cell-based, HEK293T NF-kB-Luc, luminescence, selectivity assay for NOD1/NOD2 signaling inhibitor project, primary screen (AID 1852). The conditions noted are these: TNF-a induced, 14 h, at 4 µM, stronger effect = higher value.
As a reminder, the inhibition is the drop in the measured response relative to a control, in per cent. In the case of `CC(C)NC(=S)NC(c1ccccc1)(c1ccccc1)c1ccccc1`, the inhibition is 19.3%.
For `COc1cc(/C=N\NC(=O)c2ccc(-c3ccccc3)cc2)cc(Br)c1O`, the inhibition is 43%.
In the case of `O=C(N/N=C/c1ccc([N+](=O)[O-])o1)c1ccccc1-n1cccc1`, the inhibition was 45.7%.
Under `C=C1C(=O)[C@@]23[C@H](O)C[C@@H]4C(C)(C)CC[C@H](O)[C@@]4(C)[C@@H]2CC[C@@H]1[C@H]3O` stands 68.9% (active); under `COc1ccc(NC(C)=O)cc1S(=O)(=O)Nc1ccc(OCc2ccccc2)cc1`, 33.1%.
To `Cc1ccc(OCCN2CCN(c3ncnc4sc(C)c(C)c34)CC2)cc1` belongs 63% (active).
Turning to `CC1(C)CC(N2CCCC2)=CC(=[N+]2CCCCCC2)C1`, the inhibition was 34%.
Under `COc1cc2c(cc1OC)C(c1ccc(-c3cc(Cl)ccc3Cl)o1)=NCC2` stands 26.5%; under `COC(=O)c1ccc2c(c1)C(C)(C)C(/C=C/c1ccccc1O)=[N+]2C`, -7.6%.
Take `COc1cccc(OCCn2cc(C=O)c3ccccc32)c1`: the inhibition was 42.4%.
Consider `Cc1cc(C(=O)CSc2nnc(-c3ccco3)o2)c(C)n1-c1ccc2c(c1)OCCO2`, for which the inhibition was 10.1%.
Under `O=c1c2cc(Br)ccc2nc(-c2ccc(Cl)cc2)n1O` stands -30%; under `COc1ccc(NC(=O)/C(C#N)=C/c2cc(C)n(-c3ccc(N4CCOCC4)c([N+](=O)[O-])c3)c2C)cc1`, 15%.
To `Cc1ccc(C(=O)N/N=C/c2c(O)ccc3ccccc23)cn1` belongs 73.2% (active).
`Cc1ccc2c(c1)[nH]c1c(N3CCN(Cc4ccccc4)CC3)ncnc12`: the inhibition is 72.7% (active).
To `Cc1cccc(-n2ncc3c(N(C)C4CCCCC4)ncnc32)c1` belongs -64.4%; to `O=C(Nc1ccc(Oc2cccnc2)cc1)C1CCN(Cc2cc(Cl)ccc2O)CC1`, 47.8%.
Under `O=C(CCCN1C(=O)/C(=C/c2ccccc2Cl)SC1=S)NNC(=O)c1ccncc1` stands 87% (active); under `Cc1cc(Cl)c(S(=O)(=O)N2CCN(c3ccc(F)cc3)CC2)cc1OCC(=O)NC1CCCCC1`, 69.7% (active).
Under `COc1cc(SC)ccc1C(=O)Nc1nc2ccccc2[nH]1` stands 103% (active); under `CC(C)(C)OC(=O)NCC(=O)Oc1cc2oc(=O)cc(-c3ccccc3)c2cc1Cl`, 58% (active).
In the case of `Cc1nn(C(C)(C)C)c(C)c1/C=N/OC(=O)Nc1ccc(Cl)c(Cl)c1`, the inhibition was 94% (active).
To `Brc1ccc2ncnc(Nc3ccc(N4CCOCC4)cc3)c2c1` belongs 83.9% (active); to `COc1ccccc1N1CCN(c2ncnc3sc(C)c(-c4ccccc4)c23)CC1`, 26.9%.
To `Cn1cc(S(=O)(=O)N2CCc3ccccc32)cc1C(=O)NC(C)(C)C` belongs 38.6%.
Under `Cc1noc(C)c1S(=O)(=O)N1CCCC(C(=O)NCc2ccccc2Cl)C1` (centres undefined) stands 21.1%; under `O=C(N/N=C/c1c(O)ccc2ccccc12)c1ccc(CO)nc1`, 96.6% (active).
On to `Cc1ccccc1N=Nc1ccc(O)c2ncccc12`, for which the inhibition is 105% (active).
For the molecule `O=C1C(=O)c2ccc(-c3ccccc3)cc2-c2ccccc21`, the inhibition is 102% (active).
Under `CCOC(=O)C1(Cc2ccccc2C)CCCN(C(=O)CN2C(=O)CSC2=O)C1` (centres undefined) stands 31.1%.
To `COc1cc2ncnc(NCc3ccc(C)cc3)c2cc1OC` belongs 0.3%.
To `COc1ccc(-c2cn[nH]c2-c2ccc(OC)cc2)cc1` belongs 63.6% (active).
Take `COc1cc(OC)c(N(C)S(=O)(=O)c2cccc(C(=O)OCC(=O)c3c[nH]c4ccccc34)c2)cc1Cl`: the inhibition is 92.4% (active).
Turning to `O=C(Nc1cccc(S(=O)(=O)N2CCCCC2)c1)Nc1ccc(Cl)cc1Cl`, the inhibition was -29.7%.
For the molecule `CCn1c(SCC(=O)Nc2ccc(OC)cc2)nc2nc3c(cc2c1=O)CCCC3`, the inhibition is -16.7%.
For the molecule `O=S(=O)(Nc1nc2ccccc2nc1Nc1ccc(N2CCOCC2)cc1)c1cc(Cl)ccc1Cl`, the inhibition is 77% (active).
For `O=C(Nc1nnc(SCc2ccc(F)cc2)s1)c1ccccn1`, the inhibition is 109% (active).
To `COCCOC(=O)c1[nH]c2c(c1C)C(=O)CC(c1cc(OC)c(OC)c(OC)c1)C2` (centres undefined) belongs 58.3% (active); to `COc1c(F)c(F)c(C(=O)Nc2cccc(Cl)c2N2CCOCC2)c(F)c1F`, 46.2%.
As for `C=CC[n+]1c(/C=C2\C=Cc3cc(C)ccc3N2CC)ccc2ccccc21`, the inhibition was 74.1% (active).
On to `OCCCNc1cc(-c2ccnc(Nc3cccc(Cl)c3)n2)ccn1`, for which the inhibition was 96.3% (active).
Take `O=C(COC(=O)c1ccccc1C(=O)c1ccc(Cl)c([N+](=O)[O-])c1)NC1CC1`: the inhibition is 73.1% (active).
Under `Cc1sc2nc(-c3ccccn3)[nH]c(=O)c2c1-c1ccccc1` stands 37.1%; under `O=C(CSCc1ccccc1Cl)N1CCN(c2ccccn2)CC1`, -30.9%; under `NC(=O)c1sc2nc3c(c(-c4ccccc4)c2c1N)CCC3`, 96.6% (active).
Consider `O=C(Cn1nc([N+](=O)[O-])nc1Br)NC(c1ccccc1)c1ccccc1`, for which the inhibition was -0.7%.
Turning to `CN(C)S(=O)(=O)c1cccc(NC(=O)c2ccc(COc3ccccc3)cc2)c1`, the inhibition was 80.7% (active).
To `COc1ccc(C(=O)N/N=C(\C)c2ccccn2)cc1OC` belongs 106% (active); to `O=C(/C=C/c1ccc([N+](=O)[O-])cc1)Nc1cccc(C(=O)Nc2ccccc2C(=O)O)c1`, 65.5% (active).
Under `Cc1ccc(-c2csc(NC(=O)C3=NN(c4ccccc4)C(=O)CC3)n2)cc1` stands 38.6%; under `COC(=O)Cc1[nH]n(-c2nc3ccccc3s2)c(=O)c1C(C)=Nc1ccc(OC)cc1`, 30.8%.
Under `Cc1sc(NC(=O)c2ccccc2)c(C(c2ccccn2)N2CCN(CCO)CC2)c1C` (centres undefined) stands 51.9% (active); under `COc1ccc(C2C(O)C(c3c[nH]c4ccccc34)=NN2C(=O)CCl)cc1` (centres undefined), 96.7% (active); under `Cc1cc(C)c(C(=O)/C=C/c2cccc3ccccc23)c(=O)[nH]1`, 92.8% (active).
`O=C(OCn1ncc(Cl)c(Cl)c1=O)c1ccccc1Cl`: the inhibition was 94.2% (active).
To `CCC(C)(C)c1ccc(OCCCC[n+]2cccc(C)c2C)c(C(C)(C)CC)c1` belongs 18.8%; to `Cc1cc(N/N=C/c2ccccc2[N+](=O)[O-])nc(-n2nc(C)cc2C)n1`, 1.1%; to `COc1cc(NS(=O)(=O)c2ccc3ccccc3c2)c2ncccc2c1`, 55.6% (active).
To `COC(=O)Cc1[nH]n(-c2nc3ccccc3s2)c(=O)c1C(C)=Nc1ccc(C)cc1` belongs 55.7% (active).
Turning to `COc1ccc(C(=O)c2ccccc2)c2c(O)ccc(C(=O)c3ccccc3)c12`, the inhibition was 53.3% (active).
Under `COc1ccc(Nc2nc(C(=O)N3CCc4ccccc4C3)cs2)cc1` stands 20.3%; under `COc1ccc(C)cc1NC(=O)c1sc2ncnc(N3CCN(c4ccccn4)CC3)c2c1C`, -10%; under `O=c1c2ccccc2nc(/C=C/c2ccc([N+](=O)[O-])o2)n1CCCO`, 98.8% (active).
Under `Cc1csc(NC(=O)c2cc([N+](=O)[O-])cc([N+](=O)[O-])c2)n1` stands -6.5%; under `CCc1cccc(CC)c1NC(=O)CN1CCc2cc(OC)c(OC)cc2C1`, 23.9%.
Take `O=C(Nc1nnc(-c2ccc(Cl)s2)o1)C1CC1`: the inhibition is -5.5%.
Under `CCCCC(=O)/C=C/n1c(=S)oc2ccccc21` stands -6.6%.
Under `CC(C)c1ccc(-n2c(-c3ccccc3)c[n+]3c2CCc2ccccc2-3)cc1` stands 86% (active).
Under `CCOc1cccc(/C=C/c2ccc3cccc(O)c3n2)c1O` stands 4.2%.
For `O=C(N/N=C/c1cccc2cccnc12)c1ccccc1O`, the inhibition was 53.1% (active).
Regarding `COC(=O)C1=C(C)N(c2ccc(F)cc2)/C(=C/c2ccc(O)cc2)C1=O`, the inhibition is -3%.
Turning to `COC(=O)c1sccc1NC(=O)CSc1ccccc1NS(=O)(=O)c1ccc(Br)cc1`, the inhibition is 26.3%.
As to `CC1CN(CCCCOc2ccc(Cl)c3ccccc23)CC(C)O1` (centres undefined), the inhibition is 8.2%.
To `O=C(/C=C/c1ccco1)Oc1cc(Br)cc(/C=N/NC(=O)c2ccccc2O)c1` belongs 44.6%.
To `O=C(N/N=C/c1ccc[nH]1)c1cc(-c2ccc(Cl)cc2)nc2ccccc12` belongs 3.4%.
To `Cn1cc([N+](=O)[O-])c(C(=O)Nc2cc(Oc3ccccc3)cc([N+](=O)[O-])c2)n1` belongs 73.2% (active).
As for `O=C(c1ccc(S(=O)(=O)c2ccccc2Cl)c([N+](=O)[O-])c1)N1CCCCCC1`, the inhibition is 26.2%.
Under `COc1ccc(CC(=O)Nc2cccc(-c3nnc(-c4ccc(C)cc4)o3)c2)cc1OC` stands 77.2% (active); under `Cn1c(=O)[nH]c(=O)c2c1nc([N+](=O)[O-])n2Cc1ccccc1`, 104% (active).
Under `O=[N+]([O-])c1ccc(/C=N/N=C/c2ccc([N+](=O)[O-])o2)o1` stands 83% (active); under `O=C(CCl)Nc1ccccc1C(=O)Nc1ccc2c(c1)OCO2`, 10.4%.
For `COc1ccc2nc(Nc3nc(C)c(C(C)=O)s3)sc2c1`, the inhibition was -12.9%.
To `COc1cccc(OCCOc2ccc(/C=C3/SC(=S)NC3=O)cc2)c1` belongs -114%; to `COCCN(Cc1ccccc1)C(=O)c1cc(-c2ccc(OC)c(OC)c2)nc2ccccc12`, 20%.
Take `O=[N+]([O-])c1ccc2ncnc(N3CCN(Cc4ccc5c(c4)OCO5)CC3)c2c1`: the inhibition was 97.2% (active).
For the molecule `COc1ccc2c(c1)c(C(C)=O)c(C)n2CCc1ccccc1`, the inhibition was 53.2% (active).
Under `Cc1oc2c(F)c(F)c(F)c(F)c2c1S(=O)(=O)Nc1cccc(C(F)(F)F)c1` stands 87.4% (active); under `Cc1ccc(-n2ncc3c2CCCC3NC(=O)c2cnccn2)cc1C` (centres undefined), 37.7%; under `COCCn1c(C)cc(C(=O)CSc2nnc3ccccn23)c1C`, 17.3%.
Under `Nc1ncnc(Nc2ccccn2)c1[N+](=O)[O-]` stands 22.8%.
As to `COc1ccc2ncn(-c3ccccc3)c2c1`, the inhibition is 53.8% (active).
Under `N/C(=N\OC(=O)c1cccc2ccccc12)c1ccc(Br)cc1` stands -0.8%; under `COCCNC(=S)N(CCc1c(C)[nH]c2ccc(C)cc12)Cc1cc(OC)c(OC)c(OC)c1`, 19.3%.
To `CCc1cc(C(=O)NC2CCCc3c2cnn3-c2cccc(C)c2C)n(C)n1` (centres undefined) belongs 59.1% (active).
